Laboratory results taken from article PMC11006913.

How the values were obtained:
Assay in all cases: PBM; 200 nM protein, PBS
Settings in all cases: dsDNA, one strand shown
HOXA4 [1] = target: HOXA4 (Homo sapiens, UniProt Q00056 201-287, W262R)
HOXA4 [2] = target: HOXA4 (Homo sapiens, UniProt Q00056 201-287, R217L)
HOXA4 [3] = target: HOXA4 (Homo sapiens, UniProt Q00056 201-287)
HOXA4 [4] = target: HOXA4 (Homo sapiens, UniProt Q00056 201-287, W262F)
HOXD13 = HOXD13 (Homo sapiens, UniProt P35453 263-343)
VAX1 [5] = target: VAX1 (Homo sapiens, UniProt Q5SQQ9 86-172)
VAX1 [6] = target: VAX1 (Homo sapiens, UniProt Q5SQQ9 86-172, T142I)
VAX1 [7] = target: VAX1 (Homo sapiens, UniProt Q5SQQ9 86-172, K157R)
Chain of VAX1 (Homo sapiens, UniProt Q5SQQ9 86-172, K157R) (Q5SQQ9 86-172 K157R): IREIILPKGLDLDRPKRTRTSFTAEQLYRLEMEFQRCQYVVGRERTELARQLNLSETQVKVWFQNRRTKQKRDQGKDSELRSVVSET

Chain of HOXA4 (Homo sapiens, UniProt Q00056 201-287, R217L) (Q00056 201-287 R217L): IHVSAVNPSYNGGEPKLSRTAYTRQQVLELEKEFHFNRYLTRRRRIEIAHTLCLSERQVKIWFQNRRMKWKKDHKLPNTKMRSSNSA
Chain of HOXA4 (Homo sapiens, UniProt Q00056 201-287, W262R) (Q00056 201-287 W262R): as the sequence (Q00056 201-287 R217L) above, with L17R, W62R counted along it
Chain of HOXA4 (Homo sapiens, UniProt Q00056 201-287, W262F) (Q00056 201-287 W262F): as the sequence (Q00056 201-287 R217L) above, with L17R, W62F counted along it
Chain of HOXA4 (Homo sapiens, UniProt Q00056 201-287) (Q00056 201-287): as the sequence (Q00056 201-287 R217L) above, with L17R counted along it
Chain of HOXD13 (P35453 263-343): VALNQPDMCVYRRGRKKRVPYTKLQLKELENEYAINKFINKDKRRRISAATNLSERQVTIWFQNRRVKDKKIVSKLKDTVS
Chain of VAX1 (Homo sapiens, UniProt Q5SQQ9 86-172) (Q5SQQ9 86-172): as the sequence (Q5SQQ9 86-172 K157R) above, with R72K counted along it
Chain of VAX1 (Homo sapiens, UniProt Q5SQQ9 86-172, T142I) (Q5SQQ9 86-172 T142I): as the sequence (Q5SQQ9 86-172 K157R) above, with T57I, R72K counted along it

Sequence: AGTCCCCG
- binding signal (HOXA4 [1]): 9.96 upbm affinity estimate (log intensity, higher = more binding, comparable within an allelic series)
- binding signal (HOXA4 [2]): 9.67 upbm affinity estimate (log intensity, higher = more binding, comparable within an allelic series)
- binding signal (HOXA4 [3]): 9.89 upbm affinity estimate (log intensity, higher = more binding, comparable within an allelic series)
- binding signal (HOXA4 [4]): 9.99 upbm affinity estimate (log intensity, higher = more binding, comparable within an allelic series)

Sequence: CAATCACG
- binding signal (HOXA4 [1]): 10.3 upbm affinity estimate (log intensity, higher = more binding, comparable within an allelic series)
- binding signal (HOXA4 [2]): 10.8 upbm affinity estimate (log intensity, higher = more binding, comparable within an allelic series)
- binding signal (HOXA4 [3]): 11.2 upbm affinity estimate (log intensity, higher = more binding, comparable within an allelic series)
- binding signal (HOXA4 [4]): 10.5 upbm affinity estimate (log intensity, higher = more binding, comparable within an allelic series)

Sequence: ACCTGCCG
- binding signal (HOXA4 [1]): 9.93 upbm affinity estimate (log intensity, higher = more binding, comparable within an allelic series)
- binding signal (HOXA4 [2]): 9.82 upbm affinity estimate (log intensity, higher = more binding, comparable within an allelic series)
- binding signal (HOXA4 [3]): 9.98 upbm affinity estimate (log intensity, higher = more binding, comparable within an allelic series)
- binding signal (HOXA4 [4]): 9.88 upbm affinity estimate (log intensity, higher = more binding, comparable within an allelic series)

Sequence: AGTCCTTC
- binding signal (HOXA4 [1]): 9.96 upbm affinity estimate (log intensity, higher = more binding, comparable within an allelic series)
- binding signal (HOXA4 [2]): 9.81 upbm affinity estimate (log intensity, higher = more binding, comparable within an allelic series)
- binding signal (HOXA4 [3]): 9.61 upbm affinity estimate (log intensity, higher = more binding, comparable within an allelic series)
- binding signal (HOXA4 [4]): 9.89 upbm affinity estimate (log intensity, higher = more binding, comparable within an allelic series)

Sequence: CATGATTA
- binding signal (HOXA4 [1]): 10.4 upbm affinity estimate (log intensity, higher = more binding, comparable within an allelic series)
- binding signal (HOXA4 [2]): 11.4 upbm affinity estimate (log intensity, higher = more binding, comparable within an allelic series)
- binding signal (HOXA4 [3]): 12.6 upbm affinity estimate (log intensity, higher = more binding, comparable within an allelic series)
- binding signal (HOXA4 [4]): 10.8 upbm affinity estimate (log intensity, higher = more binding, comparable within an allelic series)

Sequence: AAGCTAAT
- binding signal (HOXA4 [1]): 10.3 upbm affinity estimate (log intensity, higher = more binding, comparable within an allelic series)
- binding signal (HOXA4 [3]): 12.3 upbm affinity estimate (log intensity, higher = more binding, comparable within an allelic series)

Sequence: AACGAATT
- binding signal (HOXA4 [1]): 10.3 upbm affinity estimate (log intensity, higher = more binding, comparable within an allelic series)
- binding signal (HOXA4 [3]): 11.6 upbm affinity estimate (log intensity, higher = more binding, comparable within an allelic series)

Sequence: GAGTAATA
- binding signal (HOXA4 [1]): 10.3 upbm affinity estimate (log intensity, higher = more binding, comparable within an allelic series)
- binding signal (HOXD13): 10.9 upbm affinity estimate (log intensity, higher = more binding, comparable within an allelic series)
- binding signal (HOXA4 [3]): 11.7 upbm affinity estimate (log intensity, higher = more binding, comparable within an allelic series)

Sequence: CAATTTAG
- binding signal (HOXA4 [1]): 10.5 upbm affinity estimate (log intensity, higher = more binding, comparable within an allelic series)
- binding signal (HOXA4 [3]): 12.1 upbm affinity estimate (log intensity, higher = more binding, comparable within an allelic series)

Sequence: AACATTAG
- binding signal (HOXA4 [1]): 10.2 upbm affinity estimate (log intensity, higher = more binding, comparable within an allelic series)
- binding signal (HOXA4 [2]): 10.8 upbm affinity estimate (log intensity, higher = more binding, comparable within an allelic series)
- binding signal (HOXA4 [3]): 12.4 upbm affinity estimate (log intensity, higher = more binding, comparable within an allelic series)
- binding signal (HOXA4 [4]): 10.7 upbm affinity estimate (log intensity, higher = more binding, comparable within an allelic series)

Sequence: CCTCCGTC
- binding signal (HOXA4 [1]): 9.85 upbm affinity estimate (log intensity, higher = more binding, comparable within an allelic series)
- binding signal (HOXA4 [2]): 9.8 upbm affinity estimate (log intensity, higher = more binding, comparable within an allelic series)
- binding signal (HOXA4 [3]): 9.63 upbm affinity estimate (log intensity, higher = more binding, comparable within an allelic series)
- binding signal (HOXA4 [4]): 9.84 upbm affinity estimate (log intensity, higher = more binding, comparable within an allelic series)

Sequence: GGACTCCC
- binding signal (HOXA4 [1]): 9.88 upbm affinity estimate (log intensity, higher = more binding, comparable within an allelic series)
- binding signal (HOXA4 [2]): 9.72 upbm affinity estimate (log intensity, higher = more binding, comparable within an allelic series)
- binding signal (HOXA4 [3]): 9.84 upbm affinity estimate (log intensity, higher = more binding, comparable within an allelic series)
- binding signal (HOXA4 [4]): 9.79 upbm affinity estimate (log intensity, higher = more binding, comparable within an allelic series)

Sequence: GTCTATAA
- binding signal (HOXA4 [1]): 10.4 upbm affinity estimate (log intensity, higher = more binding, comparable within an allelic series)
- binding signal (HOXA4 [3]): 11.4 upbm affinity estimate (log intensity, higher = more binding, comparable within an allelic series)

Sequence: CCCATGGC
- binding signal (HOXA4 [1]): 9.82 upbm affinity estimate (log intensity, higher = more binding, comparable within an allelic series)
- binding signal (HOXA4 [2]): 9.81 upbm affinity estimate (log intensity, higher = more binding, comparable within an allelic series)
- binding signal (HOXA4 [3]): 9.77 upbm affinity estimate (log intensity, higher = more binding, comparable within an allelic series)
- binding signal (HOXA4 [4]): 9.85 upbm affinity estimate (log intensity, higher = more binding, comparable within an allelic series)

Sequence: ATAAATCG
- binding signal (HOXA4 [1]): 10.2 upbm affinity estimate (log intensity, higher = more binding, comparable within an allelic series)
- binding signal (HOXA4 [3]): 11.5 upbm affinity estimate (log intensity, higher = more binding, comparable within an allelic series)

Sequence: CACGGTGC
- binding signal (HOXA4 [1]): 9.98 upbm affinity estimate (log intensity, higher = more binding, comparable within an allelic series)
- binding signal (HOXA4 [2]): 9.8 upbm affinity estimate (log intensity, higher = more binding, comparable within an allelic series)
- binding signal (HOXA4 [3]): 9.75 upbm affinity estimate (log intensity, higher = more binding, comparable within an allelic series)
- binding signal (HOXA4 [4]): 9.86 upbm affinity estimate (log intensity, higher = more binding, comparable within an allelic series)

Sequence: CCCCGACC
- binding signal (HOXA4 [1]): 9.87 upbm affinity estimate (log intensity, higher = more binding, comparable within an allelic series)
- binding signal (HOXA4 [2]): 9.84 upbm affinity estimate (log intensity, higher = more binding, comparable within an allelic series)
- binding signal (HOXA4 [3]): 9.87 upbm affinity estimate (log intensity, higher = more binding, comparable within an allelic series)
- binding signal (HOXA4 [4]): 9.99 upbm affinity estimate (log intensity, higher = more binding, comparable within an allelic series)

Sequence: GGCGAGCC
- binding signal (HOXA4 [1]): 9.78 upbm affinity estimate (log intensity, higher = more binding, comparable within an allelic series)
- binding signal (HOXA4 [2]): 9.59 upbm affinity estimate (log intensity, higher = more binding, comparable within an allelic series)
- binding signal (HOXA4 [3]): 9.66 upbm affinity estimate (log intensity, higher = more binding, comparable within an allelic series)
- binding signal (HOXA4 [4]): 9.76 upbm affinity estimate (log intensity, higher = more binding, comparable within an allelic series)

Sequence: ACCCTAGG
- binding signal (HOXA4 [1]): 9.88 upbm affinity estimate (log intensity, higher = more binding, comparable within an allelic series)
- binding signal (HOXA4 [2]): 9.89 upbm affinity estimate (log intensity, higher = more binding, comparable within an allelic series)
- binding signal (HOXA4 [3]): 9.97 upbm affinity estimate (log intensity, higher = more binding, comparable within an allelic series)
- binding signal (HOXA4 [4]): 9.92 upbm affinity estimate (log intensity, higher = more binding, comparable within an allelic series)

Sequence: CCTGGGCG
- binding signal (HOXA4 [1]): 9.75 upbm affinity estimate (log intensity, higher = more binding, comparable within an allelic series)
- binding signal (HOXA4 [2]): 9.75 upbm affinity estimate (log intensity, higher = more binding, comparable within an allelic series)
- binding signal (HOXA4 [3]): 9.75 upbm affinity estimate (log intensity, higher = more binding, comparable within an allelic series)
- binding signal (HOXA4 [4]): 9.8 upbm affinity estimate (log intensity, higher = more binding, comparable within an allelic series)

Sequence: GAAGGGGA
- binding signal (HOXA4 [1]): 9.88 upbm affinity estimate (log intensity, higher = more binding, comparable within an allelic series)
- binding signal (HOXA4 [2]): 9.89 upbm affinity estimate (log intensity, higher = more binding, comparable within an allelic series)
- binding signal (HOXA4 [3]): 9.82 upbm affinity estimate (log intensity, higher = more binding, comparable within an allelic series)
- binding signal (HOXA4 [4]): 10 upbm affinity estimate (log intensity, higher = more binding, comparable within an allelic series)

Sequence: ACGTTAAT
- binding signal (HOXA4 [1]): 10.6 upbm affinity estimate (log intensity, higher = more binding, comparable within an allelic series)
- binding signal (HOXA4 [2]): 11.6 upbm affinity estimate (log intensity, higher = more binding, comparable within an allelic series)
- binding signal (HOXA4 [3]): 12.9 upbm affinity estimate (log intensity, higher = more binding, comparable within an allelic series)
- binding signal (HOXA4 [4]): 11 upbm affinity estimate (log intensity, higher = more binding, comparable within an allelic series)

Sequence: AATCACTG
- binding signal (HOXA4 [1]): 10.3 upbm affinity estimate (log intensity, higher = more binding, comparable within an allelic series)
- binding signal (HOXA4 [3]): 11.3 upbm affinity estimate (log intensity, higher = more binding, comparable within an allelic series)
- binding signal (VAX1 [5]): 9.43 upbm affinity estimate (log intensity, higher = more binding, comparable within an allelic series)
- binding signal (VAX1 [6]): 9.21 upbm affinity estimate (log intensity, higher = more binding, comparable within an allelic series)
- binding signal (VAX1 [7]): 9.33 upbm affinity estimate (log intensity, higher = more binding, comparable within an allelic series)

Sequence: ATGACAGC
- binding signal (HOXA4 [1]): 10.2 upbm affinity estimate (log intensity, higher = more binding, comparable within an allelic series)
- binding signal (HOXA4 [3]): 11.3 upbm affinity estimate (log intensity, higher = more binding, comparable within an allelic series)
- binding signal (HOXA4 [4]): 10.5 upbm affinity estimate (log intensity, higher = more binding, comparable within an allelic series)
